Autofluor counter = compound fluorescence in toxin protease inhibitor counterscreen. compound autofluorescence counterscreen, microsphere flow cytometry; hits give high values. fluorescence intensity (concentration not given with the values). 360,000 compounds, 3.1% hits. AID 624483; in the data active = fluorescence intensity above about 16000; inconclusive = no clear call, values can overlap the other calls
BoNT F protease = blocks Botulinum neurotoxin F light chain protease; Multiplex microsphere protease cleavage assay, flow cytometry; inhibition, % at 10 µM; 360,000 compounds, 0.22% hits; AID 588497; in the data active = inhibition above about 35%, passing the limit was not always enough; inconclusive = no clear call, values can overlap the other calls
Anthrax LF prot = inhibitors of Bacillus anthracis lethal factor protease; P15917; multiplex microsphere protease cleavage assay, LF; inhibition, % at 10 µM; 360,000 compounds, 0.12% hits; AID 588501
BoNT A protease = blocks Botulinum neurotoxin A light chain protease; 360,000 compounds, 0.17% hits; inhibition, % at 10 µM; multiplex microsphere protease substrate cleavage, flow cytometry; AID 588499
DUSP3 inh = blocks human VHR1 dual specificity phosphatase; P51452; recombinant VHR phosphatase, pNPP absorbance; 290,000 compounds, 0.52% hits; inhibition, % at 13.3 µM; in the data active = inhibition above about 50%
Target sequence (P51452 whole entry, looked up): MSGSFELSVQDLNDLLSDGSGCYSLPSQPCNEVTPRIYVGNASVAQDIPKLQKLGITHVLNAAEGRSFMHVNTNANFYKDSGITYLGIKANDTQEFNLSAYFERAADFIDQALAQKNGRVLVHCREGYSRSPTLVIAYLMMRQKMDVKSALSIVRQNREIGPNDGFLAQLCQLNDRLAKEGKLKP
MazEF act = activators of E. coli MazEF toxin-antitoxin RNase. FAM/BHQ RNA-DNA oligo cleavage fluorescence, 5 h. activation, % at 20 µM. 350,000 compounds, 0.32% hits. AID 504720; in the data active = activation above about 50%
Target sequence (P0AE70 whole entry, looked up): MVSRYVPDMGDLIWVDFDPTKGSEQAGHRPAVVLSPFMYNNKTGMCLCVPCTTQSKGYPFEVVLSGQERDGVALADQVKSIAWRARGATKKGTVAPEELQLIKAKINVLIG
Large screens that a line does not name were inactive. Shown are actives, neighbours in structure and some others; about 4.1% of the full set was active somewhere. Cut-off read from the data, not from the text of the source, unless noted: active = inhibition above about 30%; inconclusive = no clear call, values can overlap the other calls; inactive = below that.

O=C(CN(Cc1ccco1)C(=O)c1cc(=O)[nH]c2ccccc12)Nc1ccccc1C(F)(F)F	Autofluor counter 16502
CC(=O)c1c(C)nc(C)nc1NC(=O)Cc1ccccc1	none
Cc1ccc(C(CC(=O)N2CCCC2)c2ccccc2)c(O)c1 (configuration not stated)	none
O=C(C1CCN(S(=O)(=O)c2ccc(F)cc2)CC1)N1CC=C(c2ccccc2)CC1	Autofluor counter 17943
O=C(NCCS(=O)(=O)N1CCN(c2ccc(F)cc2)CC1)C12CC3CC(CC(C3)C1)C2	Anthrax LF prot inconclusive (no result: DUSP3 inh)
c1ccc(CSc2nnnn2-c2ccccc2)cc1	none
O=C(C[n+]1ccccc1)NNc1ccccc1	none (no result: DUSP3 inh)
COc1ccc(C)cc1S(=O)(=O)N1CCC(C)CC1	Autofluor counter 21743
O=C(c1[nH]c(C(F)(F)F)nc1-c1ccccc1)N1CCC(C(O)(c2ccccc2)c2ccccc2)CC1	none (no result: DUSP3 inh, MazEF act)
N=c1c2c(ncn1CCCO)Oc1cc(O)ccc1C2c1ccccc1 (configuration not stated)	MazEF act 64
Cc1ccc(NC(=O)c2cc(-n3cnnc3)ccc2Cl)cc1	Autofluor counter 16625
Cc1cc(/C=N/n2cnnc2)c(C)n1-c1ccc(C(=O)O)cc1	Autofluor counter 23182
CC(C)CC1NC(=O)C(CC(C)C)N(CO)C1=O (configuration not stated)	none (no result: DUSP3 inh)
Cc1cccc(NC(=O)c2ccccc2NC(=O)c2ccco2)c1	none
Cn1nc(C(F)(F)F)c(C(=O)Nc2ccc(Cl)cc2)c1Cl	Autofluor counter inconclusive, BoNT A protease inconclusive
Cc1c(Cl)cccc1NC(=O)CN1CCC(C(O)(c2ccccc2)c2ccccc2)CC1	Autofluor counter 21085
COc1cc(NS(=O)(=O)c2ccc(NC(=S)NC(=O)c3ccco3)cc2)nc(OC)n1	none
CCOC(=O)CC1CCCCN1C(=O)c1cc(COc2cccc3cnccc23)on1 (configuration not stated)	none
Oc1ccc(-c2cc(-c3ccc(O)cc3)nc(-c3ccccc3)n2)cc1	MazEF act 59.3
CCCn1c2ccccc2c2nnc(SCC(=O)OC)nc21	Autofluor counter 20508
CCOC(=O)c1c(C)[nH]c(C(=O)OCC(=O)Nc2cc(C)nn2-c2ccccc2)c1C	none (no result: Autofluor counter, BoNT F protease, Anthrax LF prot, BoNT A protease, DUSP3 inh)
CSCCC(NC(=O)C1CCC(C)CC1)C(=O)O (configuration not stated)	Autofluor counter 23567, BoNT A protease inconclusive
CN1CCc2c(sc3nc(SCC(=O)N4CCOCC4)n(-c4ccc(Cl)cc4)c(=O)c23)C1	none
CCN1CCN(Cc2cc(Br)cc(OC)c2O)CC1	Autofluor counter 22198
C=CCOc1ccc(C2C(C(=O)c3cccs3)=C(O)C(=O)N2c2nnc(C)s2)cc1 (configuration not stated)	BoNT F protease 170, MazEF act 315 (no result: DUSP3 inh)
O=C(COc1ccccc1Cl)N1CCN(c2ncccn2)CC1	Autofluor counter 22968
COc1ccc(Cl)cc1N(CC(=O)Nc1cccc(SC)c1)S(C)(=O)=O	Autofluor counter 21540
CN(CC(=O)N(C)CC(=O)Nc1c(Cl)cccc1Cl)Cc1ccccc1F	Autofluor counter inconclusive (no result: DUSP3 inh)
O=C(COC(=O)c1cccs1)NCC1CCCO1 (configuration not stated)	none
CCc1ccccc1N1CCN(S(=O)(=O)c2cc(OC)ccc2OC)CC1	Autofluor counter 23647, BoNT A protease inconclusive
Cc1ccc(-c2ccccc2NC(=O)CCl)o1	none
CSCCC(NC(=O)C1CCC(C)CC1)C(=O)Nc1ccc(NC(C)=O)cc1 (configuration not stated)	none
COc1ccc(C(CNC(=O)CN(C)S(=O)(=O)c2ccc(C)cc2)N2CCCC2)cc1 (configuration not stated)	none (no result: DUSP3 inh)
O=C(O)CCCN1C(=O)/C(=C/c2ccc(-c3nc4ccccc4s3)o2)SC1=S	Anthrax LF prot 39.8, BoNT A protease 30.3
NNC(=O)c1cn2ccccc2n1	Autofluor counter 19411, BoNT A protease inconclusive
CC(C)(C)OC(=O)N1CCC(c2c(C(=O)N3CCN(C(=O)c4ccco4)CC3)cnn2-c2cccc(Cl)c2)CC1	Autofluor counter inconclusive, DUSP3 inh 57.7
O=C(NCc1ccc2c(c1)OCO2)c1nn(-c2ccccc2)c(=O)c2ccccc12	Autofluor counter 21677, BoNT A protease inconclusive
CC(C)(C)OC(=O)N1CCC(C(=O)Nc2cccc(C(=O)N3CCOCC3)c2)CC1	none (no result: DUSP3 inh)
CC(C)(C)CN1CCN(CCCc2ccccc2)C(CCO)C1 (configuration not stated)	none
CCOc1ccc(NC(=O)CNC(=O)c2nn(-c3ccc(OC)c(OC)c3)c(=O)c3ccccc23)cc1	none
O=C(Nc1ccccc1)c1cc([N+](=O)[O-])ccc1N1CCCCC1	none (no result: DUSP3 inh)
Cc1cccc(/N=C/c2c(C)[nH]n(-c3ccccc3)c2=O)n1	Autofluor counter inconclusive
O=C(C1CCCCN1S(=O)(=O)c1ccccc1)N1CCN(C(c2ccccc2)c2ccccc2)CC1 (configuration not stated)	Autofluor counter 20580
Cc1cc2nc(-c3ccccn3)c(-c3ccccn3)nc2cc1C	none (no result: MazEF act)
O=C(CCC(=O)Nc1ccccc1)NNC(=O)c1cccs1	Autofluor counter 21744
CC1CCN(C(=S)c2ccc(O)cc2)CC1	Autofluor counter 22756
C(=C\c1ccccc1)/CN1CCN(C(c2cccs2)c2nnnn2-c2ccc3c(c2)OCCO3)CC1 (configuration not stated)	none (no result: DUSP3 inh, MazEF act)
CC1CCN(C(=O)c2ccc(CNS(=O)(=O)c3ccc(C(C)(C)C)cc3)cc2)CC1	none (no result: DUSP3 inh)
O=C(O)c1cccc(-c2ccc(/C=c3/sc4nc5ccccc5n4c3=O)o2)c1	MazEF act 580.8 (no result: DUSP3 inh)
COc1ccc(N2C(=O)[C@@H]3[C@H](C2=O)[C@H](C(C)=O)N2c4ccccc4C=C[C@@H]32)cc1	BoNT F protease inconclusive
Cc1onc(-c2c(Cl)cccc2Cl)c1C(=O)NCCc1ccncc1	none
Cc1cc(NC(=O)c2cc(-c3ccc(OC(C)C)cc3)nc3ccccc23)no1	none
O=C(NC1CCCCC1)C(c1ccc(Cl)cc1)N(C(=O)c1ccccn1)c1cccnc1 (configuration not stated)	DUSP3 inh 57 (no result: Autofluor counter, BoNT F protease, Anthrax LF prot, BoNT A protease, MazEF act)
CCCc1cc(N2CCCC(C(=O)NCC)C2)n2ncnc2n1 (configuration not stated)	Autofluor counter 20607
COc1ccc(OC)c(N(CC(=O)N2CCC(C)CC2)S(=O)(=O)c2ccc(OC)c(OC)c2)c1	Autofluor counter inconclusive
CN(C)CCN1CCN(C2CN(Cc3cn(Cc4ccc(F)cc4)nn3)S(=O)(=O)C2)CC1 (configuration not stated)	none (no result: DUSP3 inh, MazEF act)
CN(C)/C(CN1CCOCC1)=C1\N=C(c2ccccc2)OC1=O	Autofluor counter 23718
Cc1cccc(-n2c(C)cc(C=C3C(=O)c4ccccc4C3=O)c2C)c1	MazEF act 597
Cc1c(N(C)S(=O)(=O)c2cc(C(=O)N3CCCC3)ccc2Cl)c(=O)n(-c2ccccc2)n1C	DUSP3 inh 53.3
CC1CCc2cccc3c2N1c1cc(C#N)c(C#N)cc1O3 (configuration not stated)	Autofluor counter 23863, MazEF act 83.6
CC(C)(C)c1ccc(-c2nc(C#N)c(NCc3cccnc3)o2)cc1	Autofluor counter 17505
NNC(=O)c1cccn(Cc2ccc(Cl)cc2Cl)c1=O	none (no result: DUSP3 inh)
Cc1ccc(C(=O)Nn2c(O)c(C=C3N=c4ccccc4=N3)sc2=S)cc1	BoNT F protease 64, Anthrax LF prot 69, BoNT A protease 78
O=C(OCC#CCSc1nc2ccccc2s1)c1ccco1	Autofluor counter 19554
C/C(=N\NC(=O)c1c[nH]c2ccccc12)c1ccc(C)o1	Autofluor counter 23011
O=C(CCCCCN1C(=O)c2ccccc2C1=O)Nc1nccs1	Autofluor counter 21980

Screens deposited in PubChem BioAssay by several laboratories.
